Results on twelve compounds are retold here after PubChem BioAssay.

Where “and” joins values, the source holds several entries; their conditions need not be identical. Identical values can stand only once. Calls of active or inactive are those of the source. Rule as the data show it, unless noted: active = parasite load remaining mostly below about 12% (no sharp cut-off); inactive = mostly above about 10%.

The nature of test [1]: glutamate transport activators, MN-1 cells, MN-1 cell line (AID 1612).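 Also: tested at 1 µM final; 0% = mean of DMSO vehicle wells on each plate; positive means more glutamate uptake than control and negative means less.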 The settings on record: MN-1 motor neuron cells, stronger effect = higher value.
A short description of test [2]: 75Q-TubH aggregate inhibition, S. cerevisiae, yeast (AID 1616). The settings on record: S. cerevisiae 75Q-TubH polyglutamine aggregation suppression; stronger effect = higher value.
The nature of test [3]: P. berghei load reduction in hepatocytes – cell-based, HepG2, luciferase luminescence, HepG2 viability, primary screen (AID 624349).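 Also: 100% = mean of DMSO negative control wells on the same plate.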 The conditions noted are these: P. berghei liver stage in HepG2, luciferase luminescence, concentration not given here; parasite load remaining: stronger effect = lower value; viability: measured here: HepG2 viability without parasites.
Test [4] in a line: Wnt pathway potentiators raising nuclear beta-catenin – imaging, WNT3A-conditioned medium, mouse C2C12, NPC library, primary screen (AID 1117326; in the data active = nuclear beta-catenin stimulation mostly above about 4.2%, no sharp cut-off; inactive = mostly below about 10%). The conditions noted are these: stronger effect = higher value.
The nature of test [5]: compounds altering circadian rhythm period length – cell-based, LOPAC library, luminescence reporter (AID 2774; call rule not given here;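 also: values are relative to mean of DMSO wells on each plate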). The conditions noted are these: circadian reporter cells, at 7 µM, actives lie on both sides.
A short description of test [6]: compounds altering viability of human ES cells (AID 493140; call rule not given here;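 also: cells exposed to compounds for four days before counting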). The settings on record: human embryonic stem cell survival screen; stronger effect = higher value.
Test [7] has as its system Hepatitis C virus NS3 helicase. Briefly: blockers of NS3h binding to ssDNA – biochemical, fluorescence polarization, LOPAC1280 library, primary screen (AID 687035; in the data active = inhibition above about 37%). The settings on record: Purified HCV NS3 helicase, Cy5-dT15 ssDNA binding fluorescence polarization; stronger effect = higher value; concentration not given here.
A short description of test [8]: compounds altering Cy5-DNA-NS3h complex signal – biochemical, LOPAC1280, artefact control for HCV NS3 helicase inhibitor project (AID 687037; call rule not given here). The conditions noted are these: Cy5-DNA-NS3h complex fluorescence interference counterscreen.
Test [9] is described as follows: antimalarial activity against Dd2 strain (AID 2302;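 active = growth inhibition above 50% at the single 2 µM test dose, taken to imply half-maximal potency below 2 µM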;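 also: 0% = DMSO untreated growth and 100% = chloroquine plus artemisinin killed control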). The conditions noted are these: P. falciparum Dd2 in RBCs, LDH growth readout, 72 h; at 2 µM; stronger effect = higher value.
Test [10] in a line: human hepatoma cell viability loss – ATP luminescence, cytotoxicity control for P. falciparum antimalarial project, primary screen (AID 2303;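 active = inhibition above 50%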;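 also: 0% = DMSO wells and 100% = digitonin-killed cells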). The settings on record: HepG2 viability, 24-48 h, at 10 µM, stronger effect = higher value.
For test [11], the target named is L-lactate dehydrogenase (Plasmodium falciparum (isolate CDC / Honduras)) (UniProt Q27743). Briefly: PfLDH activity inhibition – cell lysate, 3D7 strain, counter-screen for P. falciparum growth inhibition project (AID 2304; call rule not given here;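 also: 0% = vehicle and 100% = reference inhibitor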). The conditions noted are these: P. falciparum 3D7 crude extract, LDH APAD/NBT absorbance; at 2 µM; stronger effect = higher value. Background: Counterscreens check selectivity or assay interference.

Test [12] is described as follows: inhibition of 3D7 malaria parasite growth – strain 3D7 (AID 2306; call rule not given here;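 also: 0% = DMSO wells and 100% = chloroquine plus artemisinin control wells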). The settings on record: P. falciparum 3D7 erythrocytic growth, LDH absorbance, 72 h; at 2 µM; stronger effect = higher value.

Sequence of L-lactate dehydrogenase (Plasmodium falciparum (isolate CDC / Honduras)) (Q27743 whole entry, looked up): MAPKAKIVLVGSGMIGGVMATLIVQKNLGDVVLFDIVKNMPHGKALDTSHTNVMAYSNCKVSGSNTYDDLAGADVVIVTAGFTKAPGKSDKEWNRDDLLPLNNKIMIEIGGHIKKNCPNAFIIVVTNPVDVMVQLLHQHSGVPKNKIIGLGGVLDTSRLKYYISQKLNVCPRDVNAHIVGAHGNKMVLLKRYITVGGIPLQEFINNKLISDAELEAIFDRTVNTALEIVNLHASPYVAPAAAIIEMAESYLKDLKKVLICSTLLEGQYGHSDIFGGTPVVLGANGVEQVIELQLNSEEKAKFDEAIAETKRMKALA

`O=C1OC(c2ccc(O)cc2)(c2ccc(O)cc2)c2ccccc21`: the glutamate uptake change in [1] was -16.5%. The aggregation suppression score in [2] was 1.31. In test [3], the parasite load remaining was 95% (inactive) and 84.8% (inactive); the viability is 73.9% and 95.1%. The nuclear beta-catenin stimulation in [4] (at 10 µM) is 1.3% (inactive). In test [4] (stimulation, at 2 µM), the nuclear beta-catenin stimulation is 0%.
As to `C[C@]12C=CC(=O)C=C1CC[C@H]1[C@@H]3C[C@@H](O)[C@](O)(C(=O)CO)[C@@]3(C)C[C@H](O)[C@@]12F`, in [5], the period change was -0.51 h (inactive). The survival in test [6] was 13.9 (inactive). Also, the parasite load remaining in [3] is 59.1% (inactive) and 78.5% (inactive) and 29.4% (inactive). Moreover, the viability in [3] was 105% and 93.7% and 75%. Also, in [7], the inhibition is -2% (inactive). Moreover, in [8], the fluorescence ratio (interference) was 1 (inactive). Besides, the nuclear beta-catenin stimulation was -1.1% (inactive) in test [4] (at 10 µM) and -0.2% in [4] (stimulation, at 2 µM).
On to `CN(Cc1cc(Br)cc(Br)c1N)C1CCCCC1`, for which the glutamate uptake change in [1] is -11.2%. For the same compound, in [2], the aggregation suppression score amounted to 1.07. Besides, in test [3], the parasite load remaining was 167% (inactive) and 46% (inactive) and 10.9% (inactive); the viability is 89% and 109% and 68%. In addition, the nuclear beta-catenin stimulation in test [4] (at 10 µM) was -0.1% (inactive). In addition, the nuclear beta-catenin stimulation in test [4] (stimulation, at 2 µM) is -0.5%.
As to `O=C(OCC(O)CO)c1ccccc1Nc1ccnc2cc(Cl)ccc12` (stereo not given), the glutamate uptake change in [1] stood at 4.05%. The aggregation suppression score in test [2] stood at 0.893. Moreover, the survival in test [6] was 17.9 (inactive). In test [3], the parasite load remaining was 9.85% (inactive) and 91.3% (inactive) and 74.6% (inactive); the viability is 47.1% and 73.6% and 92%. Further, in test [4] (at 10 µM), the nuclear beta-catenin stimulation is 3.1% (inactive). Moreover, the nuclear beta-catenin stimulation in [4] (stimulation, at 2 µM) was -0.3%.
On to `Nc1nc(=S)c2[nH]cnc2[nH]1`, for which the glutamate uptake change in [1] is -1.16%. This compound gave an aggregation suppression score in [2] of 1.86. Further, in test [3], the parasite load remaining is 146% (inactive) and 64.9% (inactive); the viability is 48.2% and 41.8%. Besides, the nuclear beta-catenin stimulation in [4] (at 10 µM) was 14.8% (inactive). For the same compound, the nuclear beta-catenin stimulation in test [4] (stimulation, at 2 µM) came out at 6.2%.
`CCC(=O)O[C@H]1[C@H](O[C@@H]2[C@@H](C)[C@H](O[C@H]3C[C@@](C)(OC)[C@@H](O)[C@H](C)O3)[C@@H](C)C(=O)O[C@H](CC)[C@@](C)(O)[C@H](O)[C@@H](C)C(=O)[C@H](C)C[C@@]2(C)O)O[C@H](C)C[C@@H]1N(C)C`: the glutamate uptake change in test [1] was -11.5%. Also, the aggregation suppression score in test [2] is -0.59. In [3], the parasite load remaining is 85.6% (inactive) and 40.4% (inactive); the viability was 67.9% and 93.1%. The nuclear beta-catenin stimulation in test [4] (at 10 µM) is 0.6% (inactive). In [4] (stimulation, at 2 µM), the nuclear beta-catenin stimulation was -0.8%.
For `Oc1c(Br)cc(Br)c2cccnc12`, in test [1], the glutamate uptake change stood at 4.76%. Besides, the aggregation suppression score in [2] is -0.0132. The parasite load remaining in test [3] was 81.4% (inactive). Moreover, the viability in [3] was 68.8%. Also, the nuclear beta-catenin stimulation was 4.7% (inactive) in test [4] (at 10 µM) and 0.1% in [4] (stimulation, at 2 µM).
In the case of `CN1C(C)(C)CCCC1(C)C`, in test [5], the period change is -0.07 h (inactive). Moreover, in [6], the survival was 3.5 (inactive). The parasite load remaining in [3] was 91.5% (inactive) and 53.1% (inactive). Moreover, in test [3], the viability was 99.3% and 92.2%. Besides, the nuclear beta-catenin stimulation in test [4] (at 10 µM) is 1.1% (inactive); in test [4] (stimulation, at 2 µM) it was 0.5%.
On to `Oc1ccc(Cl)cc1Cc1cc(Cl)ccc1O`, for which the glutamate uptake change in [1] was -22.2%. Moreover, the aggregation suppression score in test [2] was -0.099. Further, in test [3], the parasite load remaining is 11.8% (inactive). Further, in test [3], the viability came out at 65.1%. Moreover, the nuclear beta-catenin stimulation is 10.6% (inactive) in [4] (at 10 µM) and 5.8% in test [4] (stimulation, at 2 µM).
Turning to `O=C(Nc1cccc(C2=NCCN2)c1)Nc1cccc(C2=NCCN2)c1`, the growth inhibition in test [9] was 99% (active); in [12], 98% (active). In addition, the values for the inhibition in test [10] and in [11] were 16% (inactive) and 7% (inactive), respectively. Besides, the nuclear beta-catenin stimulation is 1.5% (inactive) in test [4] (at 10 µM) and 4.9% in test [4] (stimulation, at 2 µM).
In the case of `CC1CCC(NC(=O)N(CCCl)N=O)CC1` (stereo not given), the glutamate uptake change in [1] was -7.99%. In test [2], this compound returned an aggregation suppression score of 0.0109. In addition, in test [3], the parasite load remaining was 62.2% (inactive) and 25.6% (inactive); the viability was 87.1% and 108%. The nuclear beta-catenin stimulation in test [4] (at 10 µM) is 5.9% (inactive). Further, the nuclear beta-catenin stimulation in test [4] (stimulation, at 2 µM) came out at 4.9%.
`CCCCCCOc1ccccc1C(N)=O`: in test [1], the glutamate uptake change was found to be 0.56%. Also, the aggregation suppression score in test [2] amounted to 0.156. In addition, the parasite load remaining in [3] was 151% (inactive). For the same compound, in [3], the viability was determined as 88.6%. Moreover, the nuclear beta-catenin stimulation in test [4] (at 10 µM) is 2.2% (inactive); in [4] (stimulation, at 2 µM), -1%.

For orientation: viability means a read-out of living cells in per cent, often relative to untreated cells. As usually defined, the inhibition is the change of the read-out against control, counted positive when it falls.
